Screen size: about 5,500 compounds; about 2,000 (36%) were called active. About 18% were inconclusive and are not listed. No stated cut-off is given here; in the data, active means normalized growth mostly below about 0.91 (no sharp cut-off); inconclusive means no clear call, values can overlap the other calls; inactive means mostly above about 0.92. Some of the results follow.
Assay: chemical genetic growth profiling, strain panel (AID 1159580);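 further: tested at 20 µM; growth read once vehicle control cultures reached saturation at 30 °C; 1 = growth at the plate median or of vehicle wells; lower values mean less growth of the strain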
Conditions: S. cerevisiae deletion strains, growth OD

Measured: normalized growth

CS(=O)(=O)/C(C#N)=C/c1ccccc1OCc1c(Cl)cccc1Cl
inactive: locus YAR019C, strain CDC15, hits give low values 0.978 | locus YBL105C, strain PKC1, hits give low values 0.958 | locus YBR135W, strain CKS1, hits give low values 0.964 | locus YBR136W, strain MEC1, hits give low values 0.958 | locus YBR160W, strain CDC28, hits give low values 0.954 | locus YDL017W, strain CDC7, hits give low values 0.961 | locus YDL028C, strain MPS1, hits give low values 0.956 | locus YDL101C, strain DUN1, hits give low values 0.958 | locus YDL108W, strain KIN28, hits give low values 0.942 | locus YDL132W, strain cdc53, hits give low values 0.96 | locus YDL214C, strain PRR2, hits give low values 0.926 | locus YDR052C, strain DBF4, hits give low values 0.957 | locus YDR054C, strain cdc34, hits give low values 0.975 | locus YDR226W, strain ADK1, hits give low values 0.969 | locus YDR477W, strain SNF1, hits give low values 0.943 | locus YER123W, strain YCK3, hits give low values 0.913 | locus YER133W, strain GLC7, hits give low values 0.953 | locus YFL009W, strain cdc4, hits give low values 0.977 | locus YFL029C, strain CAK1, hits give low values 0.979 | locus YFR003C, strain YPI1, hits give low values 0.965 | locus YFR019W, strain FAB1, hits give low values 0.961 | locus YFR028C, strain CDC14, hits give low values 0.974 | locus YGR040W, strain KSS1, hits give low values 0.91 | locus YGR052W, strain FMP48, hits give low values 0.97 | locus YGR092W, strain DBF2, hits give low values 0.934 | locus YHR030C, strain SLT2, hits give low values 1.02 | locus YHR079C, strain IRE1, hits give low values 1.03 | locus YHR082C, strain KSP1, hits give low values 1.01 | locus YHR205W, strain SCH9, hits give low values 0.916 | locus YIL147C, strain SLN1, hits give low values 0.956 | locus YJL095W, strain BCK1, hits give low values 0.976 | locus YJL128C, strain PBS2, hits give low values 0.918 | locus YJL157C, strain FAR1, hits give low values 0.95 | locus YJR016C, strain ILV3, hits give low values 0.973 | locus YJR066W, strain TOR1 (second series), hits give low values 0.947 | locus YJR066W, strain TOR1, hits give low values 1.04 | locus YKL048C, strain ELM1, hits give low values 0.901 | locus YKL067W, strain YNK1, hits give low values 0.942 | locus YKL101W, strain HSL1, hits give low values 0.892 | locus YKL193C, strain SDS22, hits give low values 0.968 | locus YKL203C, strain TOR2, hits give low values 0.996 | locus YLR113W, strain HOG1, hits give low values 0.866 | locus YLR133W, strain CKI1, hits give low values 0.92 | locus YLR403W, strain SFP1, hits give low values 0.885 | locus YML070W, strain DAK1, hits give low values 0.923 | locus YMR001C, strain CDC5, hits give low values 0.966 | locus YMR205C, strain PFK2 (second series), hits give low values 0.953 | locus YMR277W, strain FCP1, hits give low values 0.978 | locus YNL006W, strain LST8, hits give low values 0.973 | locus YNL020C, strain ARK1, hits give low values 0.926 | locus YNL161W, strain CBK1, hits give low values 0.964 | locus YNL183C, strain NPR1, hits give low values 1.02 | locus YNL207W, strain RIO2, hits give low values 0.946 | locus YNL222W, strain SSU72, hits give low values 0.966 | locus YNL307C, strain MCK1 (second series), hits give low values 0.945 | locus YOL078W, strain AVO1, hits give low values 0.962 | locus YOL136C, strain PFK27, hits give low values 0.879 | locus YOR061W, strain CKA2, hits give low values 0.922 | locus YOR119C, strain RIO1, hits give low values 0.986 | locus YOR231W, strain MKK1, hits give low values 0.948 | locus YOR329C, strain SCD5, hits give low values 0.968 | locus YPL031C, strain PHO85, hits give low values 0.934 | locus YPL153C, strain RAD53, hits give low values 0.95 | locus YPL204W, strain HRR25, hits give low values 0.897 | locus YPL209C, strain IPL1, hits give low values 0.967 | locus YPL256C, strain CLN2, hits give low values 0.979 | locus YPR025C, strain CCL1, hits give low values 0.969 | locus YPR106W, strain ISR1, hits give low values 0.948 | locus YPR111W, strain DBF20, hits give low values 0.924 | strain NNK1, hits give low values 0.966 | strain TSCII, hits give low values 0.962
